Screening results deposited in PubChem BioAssay by several laboratories.
Arbovirus anti – blocks arbovirus infection. arbovirus infection cell-based antiviral screen. inhibition, % at 10 µM. 0.37% of 200,000 active; in the data active = inhibition above about 30%
CHOP inhibitor – inhibitors of CHOP induction in ER stress response | 3.8% of 220,000 active | AID 2732 | CHO-K1 CHOP-promoter luciferase, tunicamycin-induced, 15-18 h | inhibition, % at 10 µM;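 active = compounds that reduced the stress-induced luciferase reporter signal by more than about 70% of percent inhibition, limit read from the data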;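 note: 0% = tunicamycin plus vehicle and 100% = wells without tunicamycin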
L major viab – reduces viability of Leishmania major promastigotes | resazurin fluorescence viability | 9% of 200,000 active | inhibition, % at 10 µM; in the data active = inhibition above about 50%;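 note: promastigotes grown with compound for 44 hours at 28 °C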
WT yeast gro inh – growth inhibition of WT yeast, mitochondrial fusion screen; inhibition, % at 10 µM; 2.1% of 190,000 active; mitochondrial fusion phenotypic screen, WT strain; in the data active = inhibition above about 58%; tested in S. cerevisiae
Active calls of the source: *; · = not tested or not shown. Hits are enriched below; roughly 12% of the tested compounds scored in any of these assays.

SMILES | Arbovirus anti | CHOP inhibitor | L major viab | WT yeast gro inh
CCC(Sc1nc2ccc(N)cc2s1)C(=O)Nc1nccs1 (centres undefined) | -10.4 | -9.4 | 54.8* | -3.3
Cc1cc(C(=O)NC(CC(C)C)C(=O)O)cc(C)c1[N+](=O)[O-] (centres undefined) | -0.5 | -2.5 | 17.2 | -14.2
COc1ccc2oc(C(=O)c3ccccc3)c(NC(=O)CN3CCN(C)CC3)c2c1 | -23.5 | -61.7 | 98.0* | 4.9
CC1CCN(CCOc2ccc(Cl)c(Cl)c2)CC1 | -12.0 | -8.4 | 87.6* | 1.0
Cc1ccc(C(=O)NC(=S)Nc2ccc(S(=O)(=O)N(C)c3ccccc3)cc2)cc1 | 2.5 | 40.7 | -1.8 | 13.0
Cc1onc(-c2c(Cl)cccc2Cl)c1NC(=O)NC1CCSC1 (centres undefined) | · | 8.9 | · | ·
O=C(N/N=C/c1ccc(Br)cc1)c1ccccc1-n1cccc1 | -12.4 | 3.5 | 65.3* | -3.9
COc1ccc(OC)c(/C=C2\SC(=S)N(Cc3cccnc3)C2=O)c1 | 4.0 | 40.5 | 81.8* | 27.4
COc1ccccc1NC(=O)C(=O)N/N=C/c1cccs1 | -8.0 | -20.2 | 54.7* | -3.4
Clc1ccc(N=c2ssnc2Cl)nc1 | -29.3 | 103.2* | -9.6 | 68.5*
Cc1ccc(-n2c(-c3ccc(Br)cc3)c[n+]3c2CCc2ccc4cccnc4c2-3)cc1 | -35.7 | · | 100.4* | -31.9
CCNC(=O)CC1C(=O)N(CC)C(=S)N1NC(=O)c1cccnc1 (centres undefined) | 2.1 | 3.7 | -1.3 | -16.8
COc1cc(CNCCSc2nnnn2C)cc(Br)c1OCc1ccc(F)cc1 | -7.2 | 19.0 | 95.0* | -28.2
Cc1cc2nc(C(C)(C)C)cc(N)n2n1 | 2.7 | 5.5 | 5.9 | -10.9
Cc1ccc(NC(=S)Nc2ccc(C(C)C)cc2)cc1S(=O)(=O)N1CCCCCC1 | -18.1 | 63.1 | 7.4 | 65.8*
Cc1cc(C)c2c3c(oc2n1)C(=O)N(c1cccc(Cl)c1)CC(=O)N3 | · | -9.8 | · | ·
O=C1CN(C(=O)CN2CCCC2)C(c2ccccc2)c2cc(Br)ccc2N1 (centres undefined) | 10.3 | 8.6 | 63.5* | 0.2
CCOC(=O)c1c(N)nn(C(=O)c2ccccc2F)c1-c1ccc(OC)cc1 | -6.5 | 21.5 | -3.6 | 3.8
CC1CCCCC1NC(=O)/C(C#N)=C/c1ccccc1F (centres undefined) | -37.0 | -10.0 | 100.2* | 72.6*
COc1c(Cl)cc(Cl)cc1C(=O)Nc1ccc(C(=O)O)cc1 | 0.7 | 7.7 | -1.4 | -8.8
Cc1c(Cl)cccc1NC(=O)CCCn1cnc([N+](=O)[O-])n1 | 3.1 | 33.9 | 49.5 | 14.3
Cc1ccc(-n2nnnc2SC(C(=O)c2c[nH]c3ccccc23)c2ccccc2)cc1 (centres undefined) | -12.8 | 71.6* | 24.6 | 25.7
O=C(/C=N/O)NCCN1CCCCC1 | 8.8 | -10.2 | 1.9 | 59.4*
Cc1cc(C)cc(NC(=S)NCCN(C2CCCCC2)C2CCCC2)c1 | -3.8 | 5.7 | 62.5* | 38.0
O=C(Nc1nc(=S)ss1)c1c(F)cccc1F | 10.7 | 5.8 | -5.8 | 78.8*
SMILES | Arbovirus anti | CHOP inhibitor | L major viab | WT yeast gro inh
CCN(C(=O)CSc1nnc(Nc2ccccc2)s1)C1CCS(=O)(=O)C1 (centres undefined) | -1.8 | -12.6 | 57.7* | -13.5
COc1ccc(NC(=O)COc2ccc(C)cc2)c([N+](=O)[O-])c1 | 7.9 | 44.5 | -2.5 | -11.8
O=C(CCCn1c(=S)[nH]c2ccc(Br)cc2c1=O)N1CCN(c2ccccn2)CC1 | -3.8 | 13.4 | 18.6 | 4.0
COc1ccc(N=C2SC(CC(=O)Nc3ccccc3)C(=O)N2CCc2ccccn2)cc1 (centres undefined) | -8.8 | 0.7 | 60.4* | 10.4
O=C(NCc1ccc2c(c1)OCO2)c1ccc(=O)[nH]c1 | 1.9 | 19.1 | -1.6 | -11.8
COc1ccc(/C=C2\SC(=O)N(CCNC(=O)C3CCN(S(=O)(=O)c4cccs4)CC3)C2=O)cc1 | 1.4 | 25.4 | 63.5* | -11.2
CCc1nc(N2CCN(Cc3ccc4c(c3)OCO4)CC2)c2oc3ccccc3c2n1 | -25.3 | 21.6 | 47.5 | -23.8
Clc1ccc(OCc2nnc(SCCN3CCCCC3)n2Cc2ccco2)cc1 | -13.9 | 30.3 | 100.5* | 15.6
Cc1[nH]nc2c1-c1nc3ccccc3nc1C(C)(C)C2 | 33.3* | 38.4 | 13.0 | 8.3
O=C(NCCN1CCN(C(=O)c2cccs2)CC1)c1cccs1 | 8.0 | -1.9 | -6.0 | -5.7
COc1cc(C(=O)Nc2ccc(S(=O)(=O)N(C)c3ccccc3)cc2)cc(OC)c1OC | -12.0 | 35.4 | 9.7 | -6.4
N#CC(c1ccc(O)cc1)c1ncc(C(F)(F)F)cc1Cl (centres undefined) | 1.1 | 17.0 | -13.4 | 13.7
COC(=O)[C@@H](NC(=O)NC1CCCCC1C)C(C)C (some centres undefined) | · | 8.0 | · | ·
CCN(CC)c1ccc(/C=N/NC(=S)NCc2ccccc2)cc1 | -1.2 | 38.1 | -0.4 | 55.2
O=C(CCCn1cnc([N+](=O)[O-])n1)Nc1cccc(Cl)c1Cl | -1.2 | 27.1 | 93.9* | 1.5
Cc1ccc2cc(CN(CCCN3CCOCC3)C(c3nnnn3Cc3ccco3)C(C)C)c(=O)[nH]c2c1C (centres undefined) | · | · | 67.1* | ·
COc1ccccc1-c1c(C(F)(F)F)oc2cc(OCC(=O)Nc3ccccc3C(F)(F)F)ccc2c1=O | 0.8 | 33.9 | -1.8 | 4.2
O=C(O)CN(CCN(CC(=O)O)CC(=O)O)CCN(CC(=O)O)CC(=O)O | · | -22.5 | · | ·
CN(CCC(=O)Nc1ccc(Br)cc1)Cc1ccccc1 | -19.5 | -1.2 | 10.3 | 13.0
O=C(Nc1ccc2c(c1)Cc1ccccc1-2)c1cccnc1 | 2.0 | -20.2 | 7.2 | 14.2
CC1CN(C(=S)SCCN2C(=O)CCC2=O)CC(C)O1 (centres undefined) | -1.8 | 3.4 | -4.2 | -0.7
O=C1Nc2ccc(F)cc2C12Nc1ccccc1-c1nnc(SCc3ccccc3Cl)nc1O2 (centres undefined) | 7.8 | 8.3 | -5.0 | 68.9*
CCN(c1ccc(NC(=O)COC(=O)CCC(=O)c2ccc(F)cc2)cc1)C(C)C | 14.3 | 43.6 | 0.7 | 24.6
CC(=O)N1CCc2cc(Br)cc(S(=O)(=O)N3CCCCCC3)c21 | 8.4 | 1.9 | 32.0 | 15.9
O=C(c1cc(N2C(=O)C3C4CCC(C4)C3C2=O)ccc1Cl)N1CCN(c2ccccc2)CC1 (centres undefined) | 9.0 | 31.1 | 71.7* | -8.3
SMILES | Arbovirus anti | CHOP inhibitor | L major viab | WT yeast gro inh
CN(C)S(=O)(=O)c1cccc(N=C2NN=C(c3ccccc3)CS2)c1 | -9.0 | 7.0 | -6.4 | 19.5
CCCCNC(=O)C1CCN(C/C(C)=C/c2ccccc2)CC1 | -7.0 | 12.1 | 90.7* | 10.0
Cc1ccc(-c2ccc(=O)n(CC(=O)N3CCN(c4cccc(C)c4)C(C)C3)n2)cc1 (centres undefined) | 2.5 | 67.1 | -7.4 | 15.9
Cc1ccc(-n2c(C)nc3c(cnn3-c3ccc(F)cc3)c2=O)cc1C | 5.2 | 47.5 | -5.5 | -11.4
CCCN(CCC)S(=O)(=O)c1ccc(C(=O)Nc2nnc(-c3cccc(OC)c3)o2)cc1 | -20.7 | 92.1* | 97.7* | -0.8
Fc1ccc(-c2nc(-c3cnccn3)no2)c(Cl)c1 | · | 5.0 | · | ·
COc1cc(/C=C2\SC(=S)N(c3cccnc3)C2=O)ccc1O | · | 90.3* | · | ·
CC(=O)n1cc([C@H]2C=C(C(=O)Nc3ccccc3)O[C@@H](OCc3ccc(CO)cc3)C2)c2ccccc21 | 20.9 | 17.1 | 60.0* | 13.3
CCOc1ccc(NS(=O)(=O)c2cc(OC)ccc2OC)cc1 | -0.6 | -15.0 | 3.0 | 12.1
COc1cc(C)c(Cl)cc1S(=O)(=O)NC1CC(C)(C)NC(C)(C)C1 | -12.0 | -6.9 | -4.6 | -1.0
O=C(CCn1nc(-c2ccccc2)c2ccccc2c1=O)NCC1CCCO1 (centres undefined) | -9.0 | 10.9 | -5.1 | 63.2*
NS(=O)(=O)c1ccc(NC(=O)COc2ccc(C(=O)c3ccc(F)cc3)cc2)cc1 | · | 28.5 | · | ·
